Results from the OligoGym collection.

biological target: WFIKKN1; experiment: pooled miR-30 sensor sort-seq; sequence = guide strand; settings: shRNA
Also: reference of the scale not given here.

Q: With AAGAACTTGAGGCCCATCTTGT as the sequence, how does the sensor-assay potency score (higher = more potent) read?
A: -0.385

Q: For TGATGCAGCACTTCTCAGCAGC, which sensor-assay potency score (higher = more potent) is on record?
A: -0.485

Q: With TCGCTGGTGACTCTGCTTCTCC as the sequence, how does the sensor-assay potency score (higher = more potent) read?
A: -1.48

Q: How did the sensor-assay potency score (higher = more potent) turn out when TCGGCGTCCATATAGCAGCGGT was run?
A: -1.4

Q: With TCGTAGGTCTCAAAGCCGCGGG as the sequence, how does the sensor-assay potency score (higher = more potent) read?
A: -1.25

Q: For TTCTTGACGCGCTTCTCGCTGG, which sensor-assay potency score (higher = more potent) is on record?
A: -0.797

Q: Which sensor-assay potency score (higher = more potent) does the source give for TTGACGCGCTTCTCGCTGGCGG here?
A: -0.83

biological target: WIZ; experiment: as above; settings: shRNA

Q: For TCTTCTTGAGGATCTCTCGCAG, which sensor-assay potency score (higher = more potent) is on record?
A: -0.0721

Q: How did the sensor-assay potency score (higher = more potent) turn out when TATTTGTTCAGGCTTCAGCTTC was run?
A: -1.07

Q: TTGACAAGTGATGTCTGGGGGG was tested. Which sensor-assay potency score (higher = more potent) did it give?
A: -0.32

Q: For TTTGGAGAAGTTCATCTCCAGG, which sensor-assay potency score (higher = more potent) is on record?
A: -1.49

Q: Which sensor-assay potency score (higher = more potent) does the source give for TTTGTTGATGTTCTGCCGCTGG here?
A: -0.379

Q: With TTCTCGAAGAACTCGCCGCAGA as the sequence, how does the sensor-assay potency score (higher = more potent) read?
A: -0.9

Q: With TTCAAATTTGTTGATGTTCTGC as the sequence, how does the sensor-assay potency score (higher = more potent) read?
A: 0.0401

Q: With AATTCCACCTCACAGAACCTGC as the sequence, how does the sensor-assay potency score (higher = more potent) read?
A: -1.06

Q: Which sensor-assay potency score (higher = more potent) does the source give for TTCTTCTTGAGGATCTCTCGCA here?
A: -0.31

Q: How did the sensor-assay potency score (higher = more potent) turn out when TTGAGGATCTCTCGCAGTGTGT was run?
A: -1.29

Q: Which sensor-assay potency score (higher = more potent) does the source give for TTCTGCTGTAGGTCATTGGTGT here?
A: -0.0622

Q: How did the sensor-assay potency score (higher = more potent) turn out when TTGGCCTTGACCTCTGCTGGGA was run?
A: -0.479

biological target: WNK4; experiment: as above; settings: shRNA

Q: Which sensor-assay potency score (higher = more potent) does the source give for TTCTGTAGTGTCTGTAGTGTTT here?
A: -0.833

Q: For TACACCGTCTTGAAGGAGCCAC, which sensor-assay potency score (higher = more potent) is on record?
A: -0.497

Q: Which sensor-assay potency score (higher = more potent) does the source give for TTGAGGTATCGGCCATCGGGGG here?
A: -1.54

Q: Which sensor-assay potency score (higher = more potent) does the source give for TTTTCCTCGTACATCTCGGGGG here?
A: 0.127

Q: TAGTTCATCCACACTGGGCTGG was tested. Which sensor-assay potency score (higher = more potent) did it give?
A: -0.183

Q: How did the sensor-assay potency score (higher = more potent) turn out when TACTTTTCCTCGTACATCTCGG was run?
A: -0.00694

Q: TTGTTGATCAGAAAGCATCAGA was tested. Which sensor-assay potency score (higher = more potent) did it give?
A: -0.592

Q: TTTTCTGTAGTGTCTGTAGTGT was tested. Which sensor-assay potency score (higher = more potent) did it give?
A: 0.147

Q: Which sensor-assay potency score (higher = more potent) does the source give for ATTGTCGCACTTGAGATCCCGG here?
A: -0.626

Q: Which sensor-assay potency score (higher = more potent) does the source give for TTTCCTCGTACATCTCGGGGGC here?
A: -0.103

Q: How did the sensor-assay potency score (higher = more potent) turn out when TCAAACTTGAGGTATCGGCCAT was run?
A: -0.186

Q: How did the sensor-assay potency score (higher = more potent) turn out when TTTCTGTAGTGTCTGTAGTGTT was run?
A: -0.643

biological target: WNT16; experiment: as above; settings: shRNA

Q: Which sensor-assay potency score (higher = more potent) does the source give for TCTACTGACATCAACTTGGCGA here?
A: -0.481

Q: With TTAACTTTTCAACATCTTCTAT as the sequence, how does the sensor-assay potency score (higher = more potent) read?
A: -0.546

Q: TTCTTTACAAAACACTGTCTTT was tested. Which sensor-assay potency score (higher = more potent) did it give?
A: -0.946

Q: TTATCTTCTACACAGTAGTTGG was tested. Which sensor-assay potency score (higher = more potent) did it give?
A: -1.09

Q: TTTCTTATCTTCTACACAGTAG was tested. Which sensor-assay potency score (higher = more potent) did it give?
A: -0.455

Q: How did the sensor-assay potency score (higher = more potent) turn out when TAAAATATAATAAATATCCAGG was run?
A: -0.303

Q: How did the sensor-assay potency score (higher = more potent) turn out when TTTACATTAAAATACATCCTTA was run?
A: -0.353

Q: Which sensor-assay potency score (higher = more potent) does the source give for AAATCTAGGAACTTTCTGCTGA here?
A: 0.396

Q: With TAACTTTTCAACATCTTCTATC as the sequence, how does the sensor-assay potency score (higher = more potent) read?
A: -0.48
